Activity calls are given as the source filed them. How the calls were made is not given here.
Potency means the concentration at half of the fitted maximal effect.

For this experiment, the system named is HIV-1 nucleocapsid protein NCp7 (binding to TG oligonucleotide). The experiment can be described thus: HIV Nucleocapsid (AID 346).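 Further: potency is for inhibitors that block NC binding and lower polarization.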 Conditions: HIV-1 NC / fluorescein-TGTGTGTG probe, fluorescence polarization. The essentials:
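NCp7 100 nM + fluorescein TG4xF 10 nM; Hepes pH 7.5/250mM NaCl/1uM ZnCl2/0.004% PEG 20000; 1 hr RT; FP, 45 s exposure; oligo-only wells as negative control.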
For orientation: In fluorescence polarisation assays a small probe gives low polarisation when free and higher when bound to something large.
For the molecule `COc1cccc(Nc2ncc3nc(C)c(=O)n(C)c3n2)c1`, the Potency is > 20 µM (inactive).
Under `COc1cccc(-c2cc(NCc3ccccc3OC)ncn2)c1` stands > 20 µM (inactive).
Regarding `Cc1noc(C)c1C(=O)N1CCC2(CCN(C(=O)NC(C)C)CC2)CC1`, the Potency was > 20 µM (inactive).
Under `N#Cc1ccccc1-c1ccc2ncnc(NCc3cccs3)c2c1` stands > 20 µM (inactive); under `O=C(c1ccco1)N1CCC2(CCN(Cc3nccs3)CC2)CC1`, > 20 µM (inactive).
Next, `Cc1cccc(CNc2ccnc(-c3ccccc3Cl)n2)c1`: > 20 µM (inactive); `COc1ccccc1-c1nc(NC2CC2)c2ccccc2n1`: > 20 µM (inactive); `COc1ccc(C(=O)N2CCC3(CC2)CN(c2cccc(-c4ccccc4)c2)C3)cc1`: > 20 µM (inactive).
Next, `COCCn1c(=O)c(-c2ccccc2)nc2cnc(N3CCNCC3)nc21`: > 20 µM (inactive).
With `Fc1ccc(Nc2ccnc(-c3ccccc3C(F)(F)F)n2)cc1`, the Potency was > 20 µM (inactive).
Next, `Cc1noc(C)c1-c1ccc2ncnc(NC3CC3)c2c1`: > 20 µM (inactive); `c1cncc(CNc2ncncc2-c2ccc3c(c2)OCO3)c1`: > 20 µM (inactive).
Turning to `Clc1ccccc1-c1cc(NCc2ccccc2)ncn1`, the Potency was > 20 µM (inactive).
Next, `CN(C)c1ncc2nc(-c3ccc(F)cc3)c(=O)n(CCc3ccccc3)c2n1`: > 20 µM (inactive); `FC(F)(F)c1ccccc1-c1cc(NCc2cccs2)ncn1`: > 20 µM (inactive); `COc1ccccc1CN1CCC2(CC1)CCN(S(=O)(=O)c1ccccc1)CC2`: > 20 µM (inactive).
Next, `COc1cccc(Cn2c(=O)c(-c3cn(C)c4ccccc34)nc3cnc(N4CCOCC4)nc32)c1`: > 20 µM (inactive); `COc1ccccc1CNc1ncnc2ccc(-c3ccccc3OC)cc12`: > 20 µM (inactive).
Under `COc1ccc(CNc2ncnc3ccc(-c4ccccc4OC)cc23)c(OC)c1` stands > 20 µM (inactive).
For the molecule `COCC(=O)N1CCC2(CC1)CN(Cc1nccs1)C2`, the Potency was > 20 µM (inactive).
Under `CN(C)C(=O)c1ccc(-c2nc(NCc3cccs3)c3ccccc3n2)cc1` stands > 20 µM (inactive); under `COCCn1c(=O)c(-c2cccc(Cl)c2)nc2cncnc21`, > 20 µM (inactive); under `COc1ccc(C(=O)N2CCC3(CCCN(C(c4ccccc4)c4ccccc4)C3)CC2)cc1`, > 20 µM (inactive).
For the molecule `O=C(c1cccc(F)c1)N1CCC2(CC1)CCN(c1ccc(-c3ccccc3)cc1)CC2`, the Potency was > 20 µM (inactive).
Next, `COc1ccc(Oc2ncc3ncc(=O)n(Cc4cccc(OC)c4)c3n2)cc1`: > 20 µM (inactive).

The values above are taken from PubChem BioAssay (NCATS).
